Only some compounds are listed: those with a hit (about 7% of all), similar ones and a draw of the others.
rCAG RNA binder = binders of r(CAG) RNA repeats, primary screen, biochemical, fluorescence; r(CAG) RNA repeat, TO-PRO-1 dye displacement fluorescence; inhibition, % at 3 µM; hit rate 1.3% among 370,000; AID 651821, 2012;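 active = inhibition above the plate cutoff, the mean of all test compounds on that plate plus 3 SD, cut at about 35% in these data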;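 also: higher means more dye released from RNA so lower well fluorescence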
ADAM17 inh = ADAM17 inhibitors, primary screen, biochemical, QFRET; inhibition, % at 6.95 µM; hit rate 0.83% among 370,000; AID 720648, 2013; recombinant ADAM17, EDANS/DABCYL FRET peptide cleavage; Disintegrin and metalloproteinase domain-containing protein 17 (Homo sapiens), P78536;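 active = inhibition above the mean of compounds lying between control limits plus 3 SD, set per campaign, cut at about 8.5% in these data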
ADAM10 inh = human ADAM10 inhibitors, primary screen, biochemical, QFRET, HTS. recombinant ADAM10, EDANS/DABCYL FRET peptide cleavage, 3 h. inhibition, % at 7 µM. hit rate 0.62% among 370,000. AID 720582, 2013;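 active = inhibition above a per-campaign cutoff equal to the mean of compounds falling between control-based bounds plus 3 SD, cut at about 20% in these data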
KLK7 zymogen act = proKLK7 zymogen activators, primary screen, biochemical, fluorescence intensity; purified proKLK7, EDANS-DABCYL substrate fluorescence; 100% is mature enzyme control, 0% vehicle; activation, % at 7 µM; AID 652039, 2013; hit rate 0.9% among 370,000; Kallikrein-7 (Homo sapiens), P49862;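 active = activation above the mean of all tested compounds plus 3 SD, computed per campaign excluding outliers beyond control limits, cut at about 13% in these data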
NR3A LBD binder = binders of NR3A ligand-binding domain, primary screen, biophysical, differential scanning fluorimetry, uHTS | NR3A LBD differential scanning fluorimetry, Tm shift; 0% = protein alone, 100% = glycine-bound protein | hit rate 2.5% among 340,000 | Tm shift relative to glycine control, % at 25 µM;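 active = melting temperature shift of at least 10% of the positive control shift, at one fixed dose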
AHR activator = AHR activators, primary screen, cell-based, luminescence, luciferase reporter, human. Aryl hydrocarbon receptor (Homo sapiens), P35869. AHR-responsive luciferase reporter cells. activation, % at 5 µM. hit rate 2.5% among 320,000; in the data active = activation above about 47%
Target sequence (P35869 whole entry, looked up): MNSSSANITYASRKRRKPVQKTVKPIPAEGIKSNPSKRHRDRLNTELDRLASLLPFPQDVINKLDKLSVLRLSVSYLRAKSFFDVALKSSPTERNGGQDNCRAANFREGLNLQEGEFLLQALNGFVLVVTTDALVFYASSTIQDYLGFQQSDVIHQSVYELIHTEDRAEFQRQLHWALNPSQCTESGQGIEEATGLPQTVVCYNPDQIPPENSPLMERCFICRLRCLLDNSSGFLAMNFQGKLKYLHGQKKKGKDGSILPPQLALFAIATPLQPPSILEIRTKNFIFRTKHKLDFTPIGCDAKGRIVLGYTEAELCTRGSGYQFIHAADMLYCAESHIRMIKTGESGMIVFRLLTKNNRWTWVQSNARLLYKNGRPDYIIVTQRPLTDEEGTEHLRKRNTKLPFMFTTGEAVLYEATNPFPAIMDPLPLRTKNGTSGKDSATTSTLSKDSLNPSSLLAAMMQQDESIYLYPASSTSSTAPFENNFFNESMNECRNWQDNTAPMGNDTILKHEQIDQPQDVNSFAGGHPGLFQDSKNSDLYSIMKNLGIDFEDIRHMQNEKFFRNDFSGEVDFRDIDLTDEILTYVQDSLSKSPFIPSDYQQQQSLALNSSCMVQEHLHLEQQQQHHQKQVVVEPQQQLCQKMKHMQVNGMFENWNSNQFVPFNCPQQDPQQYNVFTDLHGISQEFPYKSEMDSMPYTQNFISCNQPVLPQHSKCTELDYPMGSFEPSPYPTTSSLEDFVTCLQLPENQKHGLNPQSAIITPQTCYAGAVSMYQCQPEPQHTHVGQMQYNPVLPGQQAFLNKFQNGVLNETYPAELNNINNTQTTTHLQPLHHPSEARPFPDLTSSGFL
ADAM10 ctr = ADAM10 inhibitors, counter-screen for ADAM17 exosite inhibitor project, biochemical, FRET, human ADAM10. AID 743256, 2014. shares compounds with ADAM17 inh. hit rate 47% among 2,900. inhibition, % at 6.95 µM. recombinant ADAM10, EDANS/DABCYL FRET peptide cleavage, 3 h;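 active = mean inhibition over the triplicate runs exceeds the activity threshold set in the earlier primary screen, cut at about 20% in these data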
ADAM17 confirm = ADAM17 inhibitors, hit retest, confirmation, biochemical, QFRET peptide cleavage | shares compounds with ADAM17 inh | recombinant ADAM17, EDANS/DABCYL QFRET peptide cleavage | inhibition, % at 6.95 µM | hit rate 65% among 2,900 | AID 743257, 2014;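 active = mean inhibition across replicates above the hit cutoff set in the primary screen, cut at about 8.5% in these data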
Of the large screens only hits and unclear results are named; the others gave an inactive call (follow-up assays come after a bar, where shown).

CC1=CC(C)(C)N2C(=O)C3(C(C#N)=C(N)Oc4cc(C)oc(=O)c43)c3cccc1c32 (centres undefined)	none
CN(CC(=O)Nc1ccc(S(=O)(=O)N2CCCC2)cc1)Cc1cccc(Cl)c1Cl	ADAM17 inh 10 | ADAM10 ctr inactive | ADAM17 confirm inactive
CC(/C=N/n1c(-c2ccco2)n[nH]c1=S)=C\c1ccco1	none
CCOc1cc(CNCCO)cc(Br)c1OCc1ccc(Cl)cc1	ADAM17 inh 12.0 | ADAM10 ctr inactive | ADAM17 confirm inactive
Cc1c(C=O)c2ccccn2c1C(=O)c1ccc(F)cc1	ADAM17 inh 10 | ADAM10 ctr inactive | ADAM17 confirm inactive
CC1C(=O)N(Cc2cn(CCC3OCCO3)nn2)CCS(=O)(=O)N1Cc1ccc(-c2ccc(Cl)cc2)cc1 (centres undefined)	ADAM17 inh 8.6 (no result: NR3A LBD binder, AHR activator) | ADAM10 ctr inactive | ADAM17 confirm inactive
O=c1cc(COn2nnc3ccc(C(F)(F)F)cc32)nc2sccn12	ADAM17 inh 11.3 | ADAM10 ctr inactive | ADAM17 confirm 8.9
CC(CC(=O)OCC(=O)Nc1ccc2[nH]c(=O)[nH]c2c1)c1ccccc1 (centres undefined)	none
COc1ccc(NC(=O)N(C)C[C@@H]2OCCCC[C@@H](C)Oc3ccc(NS(C)(=O)=O)cc3C(=O)N([C@H](C)CO)C[C@@H]2C)cc1	none (no result: NR3A LBD binder, AHR activator)
COC(=O)[C@]12C[C@H](CC(=O)NCC3CCCCC3)C(=O)N(Cc3ccc(Cl)cc3Cl)C1=C[C@H](C(C)C)O[C@@H]2C1CC1	none (no result: NR3A LBD binder, AHR activator)
COc1cccc(-c2ccc(CN3C(C(C)C)C(=O)N(Cc4cn(CCC5OCCO5)nn4)CCS3(=O)=O)cc2)c1OC (centres undefined)	ADAM17 inh 12.9 (no result: NR3A LBD binder, AHR activator) | ADAM10 ctr inactive | ADAM17 confirm inactive
O=[N+]([O-])c1ccc(NCCNS(=O)(=O)c2ccccc2)c(C(F)(F)F)c1	none
CC1Sc2ccc(S(=O)(=O)N3CCC(C(=O)NCC(C)c4ccccc4)CC3)cc2NC1=O (centres undefined)	ADAM17 inh 16.4 | ADAM10 ctr inactive | ADAM17 confirm inactive
CCCCCC(=O)N1C[C@@H](n2cc(-c3ccc(F)cc3)nn2)[C@H](O)C[C@@H]1c1ccc(C)cc1	ADAM17 inh 10 (no result: NR3A LBD binder, AHR activator) | ADAM10 ctr inactive | ADAM17 confirm 9.9
COc1ccc(C(O)c2ncc(-c3cccc(C(F)(F)F)c3)[nH]2)cc1F (centres undefined)	none (no result: NR3A LBD binder, AHR activator)
CC(NC(=O)c1ccco1)C(=O)N1CCN(c2ccccc2)CC1 (centres undefined)	ADAM17 inh 9.2 | ADAM10 ctr inactive | ADAM17 confirm inactive
COc1ccc(C(=S)N2CCN(c3ccccc3C)CC2)cc1	ADAM17 inh 9.4 | ADAM10 ctr inactive | ADAM17 confirm inactive
CCCN1C(=O)c2n[nH]c(C)c2C1c1ccc(Br)cc1 (centres undefined)	none (no result: NR3A LBD binder, AHR activator)
COc1ccc([C@H]2C[C@H](O)[C@@H](n3cc(COC(=O)c4ccccc4)nn3)CN2Cc2cccs2)cc1	ADAM17 inh 9.3 (no result: NR3A LBD binder, AHR activator) | ADAM10 ctr inactive | ADAM17 confirm inactive
C[C@@H]1CCN(C2CC2)S(=O)(=O)c2ccc(N3CCC[C@H]3C)cc2O1	none (no result: NR3A LBD binder, AHR activator)
O=C(NC(Cc1c[nH]c2ccccc12)C(=O)OCC(=O)c1cccc2ccccc12)c1cccs1 (centres undefined)	ADAM17 inh 9.5 | ADAM10 ctr inactive | ADAM17 confirm 8.9
COc1cccc(-c2nc(-c3ccc(C(=O)O)cc3)no2)c1	none
CCOC(=O)N1CCC(NC(=O)CS(=O)(=O)Cc2nc(-c3cccc(Cl)c3)oc2C)CC1	ADAM17 inh 9.6 | ADAM10 ctr inactive | ADAM17 confirm inactive
COc1ccc(CNc2nc3ccccc3n2Cc2ccccc2)cc1OC	none
COc1ccccc1NC(=O)Cn1nnc(-c2ccccc2NS(=O)(=O)c2ccccc2)n1	ADAM17 inh 9.3 | ADAM10 ctr 37 | ADAM17 confirm 22
O=C(Cc1ccc(S(=O)(=O)N2CCCCC2)s1)Nc1ccc(F)c(F)c1	ADAM17 inh 10.0 | ADAM10 ctr 35.7 | ADAM17 confirm 12.6
O=C(c1ccccc1F)N1CCN(S(=O)(=O)c2ccc(S(=O)(=O)N3CCCCC3)cc2)CC1	ADAM17 inh 8.8 | ADAM10 ctr inactive | ADAM17 confirm inactive
C=CCN1C(=O)[C@H](CC(=O)N2CCN(C(=O)c3ccco3)CC2)[C@@]2(C(=O)OCC)CCCC=C12	none (no result: NR3A LBD binder, AHR activator)
O=C(Nc1ccc(OC(=O)c2ccccc2)c(-c2nc3ccccc3s2)c1)c1ccccc1	none
O=C(Nc1ccccc1)C1=C[C@H](c2ccc(Br)cc2)C[C@H](OCc2ccc(CO)cc2)O1	ADAM17 inh 10 | ADAM10 ctr 29 | ADAM17 confirm 24
COc1c(OC(C)=O)ccc(/C=C/c2ccc3cccc(OCc4ccccc4)c3n2)c1[N+](=O)[O-]	ADAM17 inh 9.7 | ADAM10 ctr inactive | ADAM17 confirm 9.2
CCN1CCCCC(NC(=O)COCc2ccccc2)C1=O (centres undefined)	none (no result: NR3A LBD binder, AHR activator)
O=C(N=C1N(Cc2ccccc2)C[C@]2(C=C3CCCCC3n3c(=O)n(-c4ccccc4)c(=O)n32)N1C(=O)OCc1ccccc1)c1ccccc1 (some centres undefined)	none (no result: NR3A LBD binder, AHR activator)
C[C@@H]1CC=C[C@H]2[C@H]1C(=O)N(Cc1ccccc1)[C@H]2c1ccc2ccccc2c1	ADAM17 inh 9.4 | ADAM10 ctr inactive | ADAM17 confirm inactive
CC(=O)Nc1ccc(NC(=O)c2cccc(-c3cc4ccccc4oc3=O)c2)cc1	none
CCN(CC)C(=O)C1CC(=O)N(c2ccc(F)c(Cl)c2)C1 (centres undefined)	ADAM17 inh 9.5 | ADAM10 ctr inactive | ADAM17 confirm inactive
Oc1ccc(-c2nc(=S)[nH][nH]2)cc1	none
COC(=O)[C@]1(CNC(C)=O)CC(=O)N(Cc2ccc(Cl)cc2)[C@@H]1c1ccc(OC)cc1	none (no result: NR3A LBD binder, AHR activator)
CC(C)N(c1ccccc1)c1ccc(NC(=O)COC(=O)CCN2C(=O)c3cccc([N+](=O)[O-])c3C2=O)cc1	ADAM17 inh 8.7 | ADAM10 ctr 25 | ADAM17 confirm 15
O=C1NC(Cc2ccc(O)cc2)c2nc3ccc(Br)cc3c(=O)n2-c2cc3ccccc3cc21 (centres undefined)	none (no result: NR3A LBD binder, AHR activator)

Compound activity (PubChem)
